Data taken from PubChem BioAssay (EPA / NIEHS).
Inconclusive results are not listed. Calls of active or inactive are those of the source. Rule for the calls, unless noted: active = hit-call score of the fitted dose curve at least 0.9, where 1 is the maximum; inactive = score below 0.9.

Columns and labels:
[1] = molecular target: Oxysterols receptor LXR-alpha (Homo sapiens) (UniProt Q13133); assay: ATG_LXRa_TRANS: Attagene TRANS-FACTORIAL HepG2 Assay for human Liver X Receptor alpha (LXRa) (AID 2282980; active = hit-call score of the fitted dose curve at least 0.9, where 1 is the maximum); conditions: HepG2 Attagene TRANS reporter, LXRa transactivation
Method in brief: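 Read-out: reporter transcript levels by RT-PCR plus capillary electrophoresis, fluorescence intensity. Transiently transfected HepG2, exogenous NR-GAL4 chimera, GAL4-UAS reporters; 24 h compound exposure. Activity = increase over DMSO negative control.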

[2] = molecular target: Hepatocyte nuclear factor 4-alpha (Homo sapiens) (UniProt P41235); assay: ATG_HNF4a_TRANS: Attagene TRANS-FACTORIAL HepG2 Assay for human Hepatocyte Nuclear Factor 4 alpha (HNF4a) (AID 2282982; active = hit-call score of the fitted dose curve at least 0.9, where 1 is the maximum); conditions: HepG2 HNF4a transactivation reporter, mRNA readout
Method in brief: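 Endpoint reflects transcriptional activation of a GAL4-UAS reporter by an HNF4a-GAL4 chimera in transfected HepG2 cells, 24 h post-dosing. Fluorescence from RT-PCR products separated by capillary electrophoresis; DMSO baseline.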

[3] = molecular target: Nuclear receptor subfamily 4 group A member 2 (Homo sapiens) (UniProt P43354); assay: ATG_NURR1_TRANS: Attagene TRANS-FACTORIAL HepG2 Assay for human Nuclear Receptor Related Protein 1 (NURR1) (AID 2282985; active = hit-call score of the fitted dose curve at least 0.9, where 1 is the maximum); conditions: HepG2 Attagene TRANS reporter, mRNA readout
Method in brief: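 Endpoint: reporter mRNA increase relative to DMSO. HepG2 cells transfected with reporter units, treated 24 h; RNA processed by RT-PCR, labelling, HpaI digestion and capillary electrophoresis.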

[4] = molecular target: Transcriptional activator Myb (Homo sapiens) (UniProt P10242); assay: ATG_Myb_CIS: Attagene CIS-FACTORIAL HepG2 Assay for human Myeloblastosis (Myb) Proto-Oncogene Transcription Factor (AID 2282986); conditions: HepG2 Attagene CIS-FACTORIAL Myb reporter transcription; actives raise or lower the signal
Method in brief: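 Multiplexed cis-reporter system in HepG2: transient transfection, 24 h treatment, mRNA readout by RT-PCR and capillary electrophoresis. Both increases and decreases are scored versus DMSO negative control.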

[5] = molecular target: Nuclear respiratory factor 1 (Homo sapiens) (UniProt Q16656); assay: ATG_NRF1_CIS: Attagene CIS-FACTORIAL HepG2 Assay for human Nuclear Respiratory Factor 1 (NRF1) Orphan Gene (AID 2282987); conditions: HepG2 NRF1 cis-element reporter, Attagene multiplex; actives raise or lower the signal
Method in brief: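 Endogenous factor activity was captured via cis-element-driven reporter transcripts in HepG2 cells. Following 24 h chemical treatment, transcripts were quantified by RT-PCR and capillary electrophoresis.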

[6] = ATG_NFI_CIS: Attagene CIS-FACTORIAL HepG2 Assay for human Nuclear Factor I (NFI) (AID 2282989); conditions: HepG2 cis-regulatory reporter, NFI response element transcription; actives raise or lower the signal
Method in brief: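 Cells: human liver HepG2, transiently transfected with promoter-regulated reporter transcription units. Exposure 24 h. Detection: fluorescent RT-PCR products separated by capillary electrophoresis, normalised to DMSO negative control.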

[7] = molecular target: Myc proto-oncogene protein (Homo sapiens) (UniProt P01106); assay: ATG_Myc_CIS: Attagene CIS-FACTORIAL HepG2 Assay for human Myelocytomatosis (Myc) Proto-Oncogene Transcription Factor (AID 2282990); conditions: HepG2, Attagene cis-reporter transcription factor activity; actives raise or lower the signal
Method in brief: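 Transiently transfected HepG2 cells bearing cis-promoter reporter units for endogenous transcription factors; 24 h exposure. Reporter mRNA measured by RT-PCR, 6-FAM primer extension, HpaI cut and capillary electrophoresis; bidirectional fit relative to DMSO.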

[8] = ATG_NRF2_ARE_CIS: Attagene CIS-FACTORIAL HepG2 Assay for human Nuclear Factor Erythroid 2 Related Factor 2 (NFR2) response to Antioxidant Response Elements (ARE) (AID 2282992); conditions: HepG2 Attagene ARE/NRF2 reporter, transcription factor activity; actives raise or lower the signal;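 for AC50: reporter mRNA level measured by RT-PCR and capillary electrophoresis fluorescence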
Method in brief: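 Endogenous transcription factor activity in human liver HepG2 cells is tracked via a cis-element-driven reporter within a multiplexed set. mRNA induction is read by RT-PCR and capillary electrophoresis after 24 h, with DMSO as baseline.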

[9] = ATG_Oct_MLP_CIS: Attagene CIS-FACTORIAL HepG2 Assay for human Octamer-Binding Transcription Factor (Oct) (AID 2282993); conditions: HepG2 Attagene cis-factorial Oct reporter, mRNA; actives raise or lower the signal
Method in brief: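 HepG2, transient MRTU transfection, cis promoter elements; 24 h dosing; RT-PCR/CE fluorescence read-out of reporter mRNA; fit both directions vs DMSO.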

[10] = BSK_3C_uPAR: BioMAP Diversity Plus: 3C Assay for Urokinase-type plasminogen activator receptor (uPAR) Biomarker Activity (AID 2282998); conditions: BioMAP 3C HUVEC, uPAR biomarker ELISA; actives raise or lower the signal
Method in brief: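 A multiplexed primary-cell system built on human umbilical vein endothelium was used, with chemical present for 24 h before reading. Cell-surface uPAR was detected by ELISA; signal change in either direction counted against DMSO.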

[11] = molecular target: Glucocorticoid receptor (Homo sapiens) (UniProt P04150); assay: ATG_GR_TRANS: Attagene TRANS-FACTORIAL HepG2 Assay for human Glucocorticoid Receptor (GR) (AID 2282978; active = hit-call score of the fitted dose curve at least 0.9, where 1 is the maximum;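 note: activators score as hits since higher reporter transcript over DMSO is fitted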); conditions: HepG2 Attagene TRANS GR reporter, mRNA transcription
Method in brief: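 HepG2 transient transfection, multiple reporter units, GAL4-UAS under NR-GAL4 chimera control. 24 h treatment. Reporter mRNA by RT-PCR/CE fluorescence, DMSO as negative control.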

[12] = molecular target: Oxysterols receptor LXR-beta (Homo sapiens) (UniProt P55055); assay: ATG_LXRb_TRANS: Attagene TRANS-FACTORIAL HepG2 Assay for human Liver X Receptor beta (LXRb) (AID 2282981; active = hit-call score of the fitted dose curve at least 0.9, where 1 is the maximum); conditions: HepG2 Attagene TRANS GAL4-LXRb reporter, mRNA
Method in brief: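 Multiplexed reporter assay, HepG2, 24 h dosing. Fluorescence of labelled RT-PCR products after capillary electrophoresis gives transcript level; positive fitting direction relative to DMSO.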

[13] = ATG_M_32_TRANS: Attagene TRANS-FACTORIAL HepG2 Assay for M32 Transcription Factor (Internal Marker) (AID 2282984; active = hit-call score of the fitted dose curve at least 0.9, where 1 is the maximum;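 note: transcript level of a background control reporter unit measured by RT-PCR and capillary electrophoresis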); conditions: HepG2 Attagene TRANS M32 internal marker reporter
Method in brief: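 Internal-marker readout from a multiplexed transcription reporter panel. HepG2 cells were transfected with GAL4-UAS reporter units, treated 24 hours, and reporter transcript levels determined by fluorescence after RT-PCR and capillary separation.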

[14] = ATG_NF_kB_CIS: Attagene CIS-FACTORIAL HepG2 Assay for human Nuclear Factor Kappa B (NF-kB) (AID 2282991); conditions: HepG2 Attagene cis-factorial NF-kB reporter mRNA; actives raise or lower the signal
Method in brief: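 After 24 h compound incubation, transfected HepG2 cells yield total RNA; reporter cDNA is PCR-amplified, end-labelled with 6-FAM, HpaI-digested and analysed on a genetic analyser. Endogenous factor activity, DMSO-referenced bidirectional fit.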

[15] = molecular target: Cellular tumor antigen p53 (Homo sapiens) (UniProt P04637); assay: ATG_p53_CIS: Attagene CIS-FACTORIAL HepG2 Assay for human p53 Transcription Factor (AID 2282994); conditions: HepG2 p53 cis-element reporter, Attagene mRNA; actives raise or lower the signal
Method in brief: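 Steps: transfect HepG2 with multiplexed cis reporter constructs; dose chemicals 24 h; extract RNA, reverse-transcribe, PCR-amplify reporter sequences; FAM-label, HpaI-digest, resolve fragments by CE. Activity fitted both directions relative to DMSO.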

[16] = BSK_3C_TissueFactor: BioMAP Diversity Plus: 3C Assay for Tissue Factor Biomarker Activity (AID 2282997); conditions: BioMAP 3C HUVEC, tissue factor biomarker readout; actives raise or lower the signal
Method in brief: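 HUVEC, 3C system, 24 h post-dose; Tissue Factor by ELISA; bidirectional fit vs DMSO baseline.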

[17] = molecular target: Bile acid receptor (Homo sapiens) (UniProt Q96RI1); assay: ATG_FXR_TRANS: Attagene TRANS-FACTORIAL HepG2 Assay for Farnesoid X Receptor (FXR) (AID 2282979; active = hit-call score of the fitted dose curve at least 0.9, where 1 is the maximum;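 note: hits raise reporter mRNA above DMSO so AC50 marks FXR activation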); conditions: HepG2 Attagene TRANS FXR-GAL4 reporter transcription
Method in brief: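 Read-out: fluorescent reporter transcripts quantified by capillary electrophoresis after RT-PCR of total RNA. Source cells were HepG2 transiently carrying chimeric NR-GAL4 plus GAL4-UAS reporter units, dosed 24 h. Activity fitted upward relative to DMSO baseline.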

[18] = ATG_M_06_TRANS: Attagene TRANS-FACTORIAL HepG2 Assay for M06 Transcription Factor (Internal Marker) (AID 2282983; active = hit-call score of the fitted dose curve at least 0.9, where 1 is the maximum); conditions: HepG2 Attagene TRANS M06 internal marker reporter
Method in brief: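 Read-out: fluorescent reporter cDNA fragments resolved by capillary electrophoresis after RT-PCR and HpaI cut. Source cells were HepG2 carrying transfected multi-reporter GAL4 constructs, dosed 24 h. Increase over DMSO control analysed.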

[19] = molecular target: Estrogen-related receptor gamma (Homo sapiens) (UniProt P62508); assay: ATG_ERRg_TRANS: Attagene TRANS-FACTORIAL HepG2 Assay for human Estrogen-Related Receptor gamma (ERRg) (AID 2282977; active = hit-call score of the fitted dose curve at least 0.9, where 1 is the maximum;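 note: hits increase reporter signal over DMSO so potencies reflect activators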); conditions: HepG2 Attagene TRANS reporter, ERRg transactivation
Method in brief: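 Exogenous NR-Gal4 chimera activity measured as reporter transcript induction after 24 h in transiently transfected HepG2 cells. RNA reverse-transcribed, PCR-amplified, 6-FAM-labelled and resolved by capillary electrophoresis; increase over DMSO baseline.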

Measured: AC50

Sequence of Transcriptional activator Myb (Homo sapiens) (P10242 whole entry, looked up): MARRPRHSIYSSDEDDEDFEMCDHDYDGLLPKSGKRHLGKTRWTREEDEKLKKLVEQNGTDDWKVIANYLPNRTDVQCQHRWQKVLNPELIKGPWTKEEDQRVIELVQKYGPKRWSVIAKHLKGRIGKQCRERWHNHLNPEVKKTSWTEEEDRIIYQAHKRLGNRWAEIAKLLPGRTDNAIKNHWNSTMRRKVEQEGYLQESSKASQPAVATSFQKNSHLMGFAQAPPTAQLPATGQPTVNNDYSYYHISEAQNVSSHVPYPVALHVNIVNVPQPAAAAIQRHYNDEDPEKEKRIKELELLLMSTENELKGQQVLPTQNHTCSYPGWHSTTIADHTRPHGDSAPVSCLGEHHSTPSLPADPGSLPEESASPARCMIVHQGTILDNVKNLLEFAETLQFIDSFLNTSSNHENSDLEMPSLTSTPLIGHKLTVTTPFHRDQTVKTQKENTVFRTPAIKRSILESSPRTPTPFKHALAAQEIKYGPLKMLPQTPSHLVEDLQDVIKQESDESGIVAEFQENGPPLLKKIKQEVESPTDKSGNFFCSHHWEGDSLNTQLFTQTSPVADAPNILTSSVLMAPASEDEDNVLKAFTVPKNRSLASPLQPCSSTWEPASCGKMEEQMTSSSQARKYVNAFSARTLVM
Sequence of Hepatocyte nuclear factor 4-alpha (Homo sapiens) (P41235 whole entry, looked up, the tested form may be a part): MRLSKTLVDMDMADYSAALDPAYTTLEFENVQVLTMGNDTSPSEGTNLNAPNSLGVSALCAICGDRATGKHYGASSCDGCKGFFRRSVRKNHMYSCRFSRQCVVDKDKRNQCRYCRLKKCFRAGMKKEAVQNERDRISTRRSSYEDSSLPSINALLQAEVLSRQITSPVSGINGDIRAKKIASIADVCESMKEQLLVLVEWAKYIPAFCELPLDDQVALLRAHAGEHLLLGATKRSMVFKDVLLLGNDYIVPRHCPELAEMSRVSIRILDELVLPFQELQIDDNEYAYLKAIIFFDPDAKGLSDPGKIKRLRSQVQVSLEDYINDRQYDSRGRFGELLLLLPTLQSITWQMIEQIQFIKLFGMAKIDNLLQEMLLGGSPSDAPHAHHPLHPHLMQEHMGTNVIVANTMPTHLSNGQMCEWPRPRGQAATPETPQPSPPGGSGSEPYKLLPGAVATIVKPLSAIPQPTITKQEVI
Sequence of Cellular tumor antigen p53 (Homo sapiens) (P04637 whole entry, looked up, the tested form may be a part): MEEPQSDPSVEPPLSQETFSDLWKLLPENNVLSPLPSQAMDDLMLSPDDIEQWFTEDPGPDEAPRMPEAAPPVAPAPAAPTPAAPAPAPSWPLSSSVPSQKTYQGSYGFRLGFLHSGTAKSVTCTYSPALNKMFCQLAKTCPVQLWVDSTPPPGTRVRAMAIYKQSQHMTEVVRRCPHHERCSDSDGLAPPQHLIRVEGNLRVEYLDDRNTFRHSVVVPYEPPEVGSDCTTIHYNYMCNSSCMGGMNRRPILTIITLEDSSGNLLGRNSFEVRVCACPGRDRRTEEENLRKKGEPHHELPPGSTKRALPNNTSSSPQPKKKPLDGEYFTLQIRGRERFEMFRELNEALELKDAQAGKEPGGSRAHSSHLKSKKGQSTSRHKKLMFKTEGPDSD
Sequence of Myc proto-oncogene protein (Homo sapiens) (P01106 whole entry, looked up): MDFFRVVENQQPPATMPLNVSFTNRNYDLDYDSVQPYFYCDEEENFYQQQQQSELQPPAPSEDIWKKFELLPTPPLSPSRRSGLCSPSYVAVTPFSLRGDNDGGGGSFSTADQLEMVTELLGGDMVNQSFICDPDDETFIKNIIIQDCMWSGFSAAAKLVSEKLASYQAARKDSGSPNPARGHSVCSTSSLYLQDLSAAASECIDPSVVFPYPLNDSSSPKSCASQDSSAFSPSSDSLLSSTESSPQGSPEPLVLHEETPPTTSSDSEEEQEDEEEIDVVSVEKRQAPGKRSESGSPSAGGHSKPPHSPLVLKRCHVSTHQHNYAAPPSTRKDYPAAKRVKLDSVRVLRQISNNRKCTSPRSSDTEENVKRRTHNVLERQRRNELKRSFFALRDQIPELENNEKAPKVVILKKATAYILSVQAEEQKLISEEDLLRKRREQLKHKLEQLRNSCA
Sequence of Glucocorticoid receptor (Homo sapiens) (P04150 whole entry, looked up, the tested form may be a part): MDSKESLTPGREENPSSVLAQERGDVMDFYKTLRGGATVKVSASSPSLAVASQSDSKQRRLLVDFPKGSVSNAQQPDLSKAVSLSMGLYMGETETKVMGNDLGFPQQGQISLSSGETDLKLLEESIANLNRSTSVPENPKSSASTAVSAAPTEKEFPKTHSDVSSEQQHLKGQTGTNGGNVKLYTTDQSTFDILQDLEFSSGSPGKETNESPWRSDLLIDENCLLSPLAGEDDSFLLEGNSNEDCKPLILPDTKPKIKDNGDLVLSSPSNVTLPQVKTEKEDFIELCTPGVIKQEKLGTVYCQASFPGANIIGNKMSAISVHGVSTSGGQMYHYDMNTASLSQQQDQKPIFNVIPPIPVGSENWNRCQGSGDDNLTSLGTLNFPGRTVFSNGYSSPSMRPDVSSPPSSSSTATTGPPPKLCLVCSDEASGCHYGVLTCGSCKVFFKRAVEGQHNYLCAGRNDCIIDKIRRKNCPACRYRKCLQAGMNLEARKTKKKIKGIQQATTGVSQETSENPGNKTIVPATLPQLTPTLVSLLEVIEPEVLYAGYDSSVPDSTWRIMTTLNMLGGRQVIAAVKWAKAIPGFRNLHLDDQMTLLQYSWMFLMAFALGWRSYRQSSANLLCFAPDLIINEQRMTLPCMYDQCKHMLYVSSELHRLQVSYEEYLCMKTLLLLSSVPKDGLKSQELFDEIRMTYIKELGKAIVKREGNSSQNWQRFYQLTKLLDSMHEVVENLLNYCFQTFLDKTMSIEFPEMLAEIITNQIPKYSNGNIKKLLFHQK
Sequence of Oxysterols receptor LXR-beta (Homo sapiens) (P55055 whole entry, looked up, the tested form may be a part): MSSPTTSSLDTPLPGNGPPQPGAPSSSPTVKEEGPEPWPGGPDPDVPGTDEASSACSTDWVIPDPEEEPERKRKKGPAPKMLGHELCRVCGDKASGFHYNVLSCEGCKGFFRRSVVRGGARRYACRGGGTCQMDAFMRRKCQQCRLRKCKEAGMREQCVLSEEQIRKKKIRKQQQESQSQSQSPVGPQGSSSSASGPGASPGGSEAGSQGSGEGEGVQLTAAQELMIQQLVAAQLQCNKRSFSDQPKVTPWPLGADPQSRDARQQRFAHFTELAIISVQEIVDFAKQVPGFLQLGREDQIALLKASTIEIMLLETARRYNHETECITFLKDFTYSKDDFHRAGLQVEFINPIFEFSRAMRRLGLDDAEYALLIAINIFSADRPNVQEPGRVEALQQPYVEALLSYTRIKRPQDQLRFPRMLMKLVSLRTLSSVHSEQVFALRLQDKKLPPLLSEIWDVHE
Sequence of Nuclear respiratory factor 1 (Homo sapiens) (Q16656 whole entry, looked up): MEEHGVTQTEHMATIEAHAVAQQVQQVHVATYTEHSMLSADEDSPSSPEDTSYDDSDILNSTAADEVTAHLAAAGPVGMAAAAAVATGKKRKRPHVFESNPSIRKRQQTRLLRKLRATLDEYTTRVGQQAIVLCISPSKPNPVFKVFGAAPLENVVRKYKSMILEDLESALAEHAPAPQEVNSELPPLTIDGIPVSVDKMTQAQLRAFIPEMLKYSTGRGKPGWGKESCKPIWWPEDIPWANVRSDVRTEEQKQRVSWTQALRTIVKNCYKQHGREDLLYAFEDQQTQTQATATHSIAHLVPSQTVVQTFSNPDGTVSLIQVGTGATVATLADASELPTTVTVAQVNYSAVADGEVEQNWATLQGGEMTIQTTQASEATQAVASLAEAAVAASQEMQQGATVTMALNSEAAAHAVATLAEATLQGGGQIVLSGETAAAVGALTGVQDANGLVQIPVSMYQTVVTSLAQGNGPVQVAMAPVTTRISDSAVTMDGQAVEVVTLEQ
Sequence of Nuclear receptor subfamily 4 group A member 2 (Homo sapiens) (P43354 whole entry, looked up): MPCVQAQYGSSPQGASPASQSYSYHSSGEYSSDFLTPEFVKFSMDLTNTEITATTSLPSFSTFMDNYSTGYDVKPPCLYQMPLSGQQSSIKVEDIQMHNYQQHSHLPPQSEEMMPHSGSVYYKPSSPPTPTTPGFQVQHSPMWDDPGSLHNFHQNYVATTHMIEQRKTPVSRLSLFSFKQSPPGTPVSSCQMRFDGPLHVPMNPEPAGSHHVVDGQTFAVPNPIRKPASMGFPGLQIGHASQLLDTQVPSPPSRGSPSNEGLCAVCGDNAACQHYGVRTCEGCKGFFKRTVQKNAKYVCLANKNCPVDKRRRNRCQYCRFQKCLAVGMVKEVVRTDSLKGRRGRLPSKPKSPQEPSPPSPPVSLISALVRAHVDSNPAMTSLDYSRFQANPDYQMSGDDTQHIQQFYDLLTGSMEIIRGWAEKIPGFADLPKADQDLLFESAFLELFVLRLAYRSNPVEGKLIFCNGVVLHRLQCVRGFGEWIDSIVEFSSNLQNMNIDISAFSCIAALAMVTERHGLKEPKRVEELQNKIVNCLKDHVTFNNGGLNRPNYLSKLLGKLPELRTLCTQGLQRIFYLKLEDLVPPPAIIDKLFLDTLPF
Sequence of Oxysterols receptor LXR-alpha (Homo sapiens) (Q13133 whole entry, looked up, the tested form may be a part): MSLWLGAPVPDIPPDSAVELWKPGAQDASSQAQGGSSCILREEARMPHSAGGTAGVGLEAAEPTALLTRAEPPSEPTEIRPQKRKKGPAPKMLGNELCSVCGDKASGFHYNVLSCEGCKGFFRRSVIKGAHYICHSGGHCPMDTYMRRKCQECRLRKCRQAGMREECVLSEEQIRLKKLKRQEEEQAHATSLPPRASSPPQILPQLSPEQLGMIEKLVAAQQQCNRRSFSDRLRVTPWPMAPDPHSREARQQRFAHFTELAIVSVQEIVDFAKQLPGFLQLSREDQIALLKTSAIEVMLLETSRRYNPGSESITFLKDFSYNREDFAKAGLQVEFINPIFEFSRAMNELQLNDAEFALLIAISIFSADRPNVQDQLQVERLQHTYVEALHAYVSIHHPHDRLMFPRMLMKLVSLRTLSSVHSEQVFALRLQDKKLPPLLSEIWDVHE

CCC(C)Nc1c([N+](=O)[O-])cc(C(C)(C)C)cc1[N+](=O)[O-] (configuration not stated)
active: [8] 8.79 µM | [9] 15.1 µM | [10] 17.8 µM
inactive: [1] | [2] | [3] | [4] | [5] | [6] | [7]

O=[N+]([O-])c1c(Cl)c(Cl)c(Cl)c(Cl)c1Cl
active: [14] 13.8 µM | [8] 4.17 µM
not listed: [17] | [18] | [19]
inactive: all other assays above

CNC(=O)/C=C(\C)OP(=O)(OC)OC
not listed: [1] | [3] | [14] | [15] | [16] | [19]
inactive: all other assays above

Cc1[nH]c(=O)n(C(C)(C)C)c(=O)c1Cl
active: [8] 20.1 µM | [9] 24.2 µM
not listed: [3] | [11] | [15] | [16] | [17] | [19]
inactive: all other assays above

N#Cc1c(Cl)c(Cl)c(Cl)c(C#N)c1Cl
active: [8] 0.0739 µM | [9] 0.143 µM | [16] 1.37 µM | [10] 1.8 µM
not listed: [3] | [13] | [18] | [19]
inactive: all other assays above

[2H]C1([2H])[n+]2ccccc2-c2cccc[n+]2C1([2H])[2H]
active: [6] 50 µM | [7] 13.3 µM | [14] 13.2 µM | [8] 14.8 µM
not listed: [1] | [3] | [17] | [19]
inactive: all other assays above

CC(C)(C)C(O)/C(=C\c1ccc(Cl)cc1Cl)n1cncn1 (configuration not stated)
active: [10] 29.4 µM
not listed: [1] | [2] | [3] | [11] | [14] | [16] | [17]
inactive: all other assays above

CNC(=O)CSP(=S)(OC)OC
not listed: [11] | [14] | [15] | [16] | [17] | [19]
inactive: all other assays above
